This is a sample that favours compounds with a hit; in the whole collection about 2.3% have one here.
Granule exo inh – blocks lytic granule exocytosis; TALL-104 LAMP-1 surface exposure, flow cytometry; cells stimulated with thapsigargin and PMA; inhibition, % at 10 µM; actives 0.66% (n = 360,000); AID 651702;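 active = inhibition above about 55%, limit read from the data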
ABHD5 PLIN5 PPI – ABHD5-PLIN5 protein interaction inhibition; Q00G26+Q8WTS1; Split G. princeps luciferase complementation, luminescence, 4 h; inhibition, % at 4 µM; actives 0.78% (n = 360,000);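 active = inhibition above the mean inhibition across every tested compound plus 3 SD, cut at about 22% in these data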
HTR2A ag – activates the mouse 5-HT2A serotonin receptor; P35363; CHO-K1 mHTR2A beta-arrestin complementation, luminescence; percent of 30 µM serotonin response; AID 624169; actives 0.66% (n = 360,000); activation, % at 7.6 µM;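 active = activation above a run cutoff, the mean activation of all tested compounds plus 3 SD, cut at about 14% in these data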
NTR1 agonist – activates human neurotensin receptor 1. P30989. NTR1-U2OS beta-arrestin-GFP spot imaging, agonist mode. activation, % at 20 µM. actives 0.17% (n = 330,000). AID 493036;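 active = activation at or above 40% of the spot to cytoplasm intensity ratio, with at least 20 cells analyzed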
B2AR ag – activates human beta-2 adrenergic receptor causing internalization. P07550. Am2.2-beta2AR cells, FAP receptor internalization, flow cytometry. response, % (no concentration beside the values). actives 0.43% (n = 340,000). AID 504454;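 active = response above a set limit, near 3 SD of response in nonfluorescent compounds, cut at about 42% in these data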
Target sequence (P07550 whole entry, looked up): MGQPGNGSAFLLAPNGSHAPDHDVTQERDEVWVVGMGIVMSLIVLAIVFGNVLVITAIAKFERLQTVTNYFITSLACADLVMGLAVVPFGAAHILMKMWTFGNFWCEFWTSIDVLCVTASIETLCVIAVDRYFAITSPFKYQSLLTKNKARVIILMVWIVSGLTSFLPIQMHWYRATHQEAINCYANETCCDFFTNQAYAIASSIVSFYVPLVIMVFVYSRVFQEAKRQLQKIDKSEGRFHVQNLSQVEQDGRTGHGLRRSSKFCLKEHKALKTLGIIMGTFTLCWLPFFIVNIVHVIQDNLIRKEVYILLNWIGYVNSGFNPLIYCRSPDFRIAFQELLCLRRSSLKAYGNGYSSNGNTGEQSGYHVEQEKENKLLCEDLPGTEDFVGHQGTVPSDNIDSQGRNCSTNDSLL
MOR ag counter – OPRM1 agonism in mouse HTR2A counterscreen. shares compounds with HTR2A ag. activation, % at 9.3 µM. AID 624380. actives 5.3% (n = 2,300). U2OS OPRM1 beta-arrestin PathHunter, luminescence; DMSO 0%, DAMGO 9.3 µM 100%;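 active = mean activation above the mean of DMSO-only wells plus 3 SD, cut at about 0.5% in these data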
HTR2A ag conf – confirmation of mouse HTR2A serotonin receptor agonists | AID 624381 | shares compounds with HTR2A ag | CHO-K1 PathHunter beta-arrestin recruitment, luminescence; DMSO 0%, 30 µM serotonin 100% | activation, % at 7.6 µM | actives 19% (n = 2,300);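 active = mean activation across triplicates above the hit threshold derived in the original primary screen, cut at about 15% in these data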
Numbers stand for hits; n = inactive; x = not tested or not shown.

SMILES | Granule exo inh | ABHD5 PLIN5 PPI | HTR2A ag | NTR1 agonist | B2AR ag | MOR ag counter | HTR2A ag conf
COc1ccc(C)cc1NC(=O)CCN1CCN(c2ccccc2F)CC1 | n | n | 18 | n | n | n | 57
Cc1csc2c(N3CCN(C(=S)Nc4ccc(C(F)(F)F)cc4)CC3)ncnc12 | n | n | 31.8 | n | n | n | n
COc1ccc(NC(=O)c2ccc(NC(=O)CSc3nc(N)cc(=O)[nH]3)cc2)cc1 | n | n | n | n | n | x | x
COc1ccc(NC(=O)Nc2nc(C(N)Cc3ccc(C(F)(F)F)cc3)cs2)cc1 (configuration not stated) | n | n | 21.4 | x | x | 1.5 | n
Cn1cnnc1SCc1ccc(C(=O)NN)cc1 | n | n | n | n | n | x | x
COc1cccc(CN2CCCN(S(=O)(=O)c3ccc(Br)cc3)CC2)c1 | n | n | 28.8 | n | n | n | n
CCCNC(=O)c1ccc(N2CCC3(CC2)CC(c2cccc(Br)c2)=NO3)c(NC(=O)c2cccc(C)c2)c1 | n | n | n | n | n | x | x
O=C1C=C(c2ccc(F)cc2OCc2ccccc2)C[C@@H](c2ccc(F)cc2)C1 | n | n | 16 | n | n | n | n
CCn1cc(CN2CCCC(C(=O)Nc3ccc(-c4cscn4)cc3)C2)cn1 (configuration not stated) | n | n | n | n | n | x | x
Cc1cc(C)c(C(O)c2ncc(-c3ccccc3F)[nH]2)c(C)c1 (configuration not stated) | n | n | n | x | x | x | x
C=C(C)C(=O)OCC(O)COc1ccc(C(C)(C)c2ccc(OCC(O)COC(=O)C(=C)C)cc2)cc1 (configuration not stated) | n | n | 17 | n | n | n | n
COc1cccc2c1Oc1ncccc1N(C(=O)CCC(=O)NCc1ccccc1Cl)C2 | n | n | 17 | n | n | n | n
O=C(NCC(O)c1ccccc1)c1ccccc1 (configuration not stated) | n | n | n | n | n | x | x
CCn1cc(CN2CCC(C(=O)Nc3ccc(Oc4ccccc4F)cc3)CC2)cn1 | n | n | 14.6 | x | x | n | n
CCS(=O)(=O)c1ccc(-c2csc(-c3ccccc3)n2)c(Cl)c1Cl | n | n | 16.4 | n | n | n | n
Cn1cc(CN2CCC(C(=O)Nc3ccc(Oc4ccccc4F)cc3)CC2)cn1 | n | n | n | n | n | x | x
COc1ccccc1NS(=O)(=O)c1cccc(C(=O)NNC(=O)c2ccc(O)c(Cl)c2)c1 | n | n | 16 | n | n | n | n
CC(C)CC(=O)Nc1c2c(nn1-c1cccc(Cl)c1)CS(=O)(=O)C2 | n | n | n | n | n | x | x
CCOC(=O)[C@]12CCCC=C1N(Cc1cccc3ccccc13)C(=O)[C@H](CC(=O)N1CCC(c3ccccc3)CC1)C2 | n | n | 17 | x | x | n | n
Cc1nc2ccccc2n1CC(=O)OCC(=O)NCc1ccccc1 | n | n | 15 | n | n | n | n
COC(=O)[C@@H]1ON2OCC(C)=C3CCCC[C@@]32[C@H]1C(=O)OC | n | n | n | x | x | x | x
Cc1ccc(C(=O)NCCc2nnc3ccc(NCc4ccc5c(c4)OCO5)nn23)cc1 | n | n | n | n | n | x | x
C[C@H](CO)N1C[C@H](C)[C@@H](CN(C)C(=O)Nc2ccc3c(c2)OCO3)Oc2c(NC(=O)Cc3ccccc3)cccc2C1=O | n | n | n | n | n | x | x
CCOc1ccc(NC(=O)CCN2CCN(c3ccccc3F)CC2)cc1 | n | n | 21 | n | n | n | 45
CCNc1nc(NC(C)C)nc(N(C#N)C(C)C(=O)N(C)C)n1 (configuration not stated) | n | n | n | n | n | x | x
SMILES | Granule exo inh | ABHD5 PLIN5 PPI | HTR2A ag | NTR1 agonist | B2AR ag | MOR ag counter | HTR2A ag conf
CCOC(=O)c1cc2c(=O)n3cccc(C)c3nc2n(CC(C)C)c1=NC(=O)c1ccco1 | n | n | n | n | n | x | x
CC(c1nc2ccccc2[nH]1)n1c(-c2ccncc2)nc2ccccc21 (configuration not stated) | n | n | n | x | x | x | x
CCOC(=O)[C@H]1[C@H]2COc3ccc(OC)cc3[C@@H]2N2C(=O)[C@H](C)NC(=O)[C@@]12C | n | n | 20.1 | n | n | n | n
Cn1c(=O)c2c(nc(Oc3ccccc3N)n2C)n(C)c1=O | n | n | 16.0 | n | n | n | n
COc1cc(NC(=O)c2ccco2)c(OC)cc1NC(=O)Nc1ccc(Cl)cc1 | n | n | 15 | n | n | n | n
COC(=O)[C@@]1(Cc2ccc(OC)cc2)[C@@H]2[C@@H](CC(=O)[C@H]2CC(=O)C(=O)N(C)C)CN1C(=O)c1ccccc1 | n | n | 18.1 | n | n | n | n
COc1cc(C(=S)N2CCOCC2)ccc1OS(=O)(=O)c1ccccc1[N+](=O)[O-] | n | n | n | n | n | x | x
COc1ccccc1C(=O)NCCN1CCN(c2ccccc2)CC1 | n | n | 15 | n | n | n | 70
O=C(Cn1cncn1)N/N=C/c1ccncc1 | n | n | 23.1 | n | n | n | n
CCOC(=O)[C@H]1[C@H]2COc3ccc(Cl)cc3[C@@H]2N2C(=O)c3ccc(C)cc3NC(=O)[C@@]12C | n | n | 14.5 | n | n | n | n
COCCNC(=O)C1(C)CCN(C(=O)c2cccnc2Oc2ccccc2)C1 (configuration not stated) | n | n | n | x | x | x | x
N/C(=N\OC(=O)c1ccccc1Cl)c1cccc([N+](=O)[O-])c1 | n | n | 15 | n | n | n | n
CCOc1cc(-c2c(C)c(C)nc(N)c2C#N)ccc1O | n | n | 15.1 | n | n | n | 24.3
COc1ccc(CCOC(=O)c2ccc(N)c([N+](=O)[O-])c2)cc1 | n | n | n | n | n | x | x
O=C(C[C@@H]1CC[C@@H](NC(=O)Nc2cccc(F)c2)[C@@H](CO)O1)NCC1CCCCC1 | n | n | n | x | x | x | x
CC(=O)c1cn(CC(=O)Nc2ccccc2)c2ccccc12 | n | n | 20.5 | n | n | n | n
O=C(CCNC(=O)C1CCN(S(=O)(=O)c2ccc(F)cc2)CC1)NCc1ccccc1 | n | n | n | n | n | x | x
Cc1cc(C#Cc2c(-c3ccccc3)n(C)c3ccccc23)ccc1F | n | n | n | n | n | x | x
COc1ccc(OC)c(CN2CCN(C(=O)c3ccco3)CC2)c1 | n | n | 16 | n | n | 1.2 | 34
Cc1cccc(C(=O)OC(C)C(=O)Nc2ccc(S(=O)(=O)Nc3ncccn3)cc2)c1C (configuration not stated) | n | n | n | n | n | x | x
COc1cccc(C(=O)NNC(=O)CCN2CCN(c3ccccc3)CC2)c1 | n | n | 23 | n | n | n | 48

Screens as filed in PubChem BioAssay.
